Reference: the supplement of paper PMC7156485

System: TDF
Assay: H1.0 immunofluorescence intensity relative to DMSO (% of DMSO); higher = stronger H1.0 induction, active = 120 or more
Details: concentration: 10 µM; 24 h
How it was run: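 Treatment: HCC1569 and TDF cells, 800 per well in 384-well plates with RPMI and 10% FBS, were given compounds at 10 µM for 24 h at 37 °C, in triplicate. Readout: after 3.7% formaldehyde fixation, cells were stained with a rabbit anti-H1.0 antibody, an AlexaFluor 647 secondary and DAPI. Reported values are H1.0 nuclear intensity or cell number as percent of the plate control, taken as the median of replicates, with positional smoothing for HCC1569.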
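Also: TDF is a line of transformed human dermal fibroblasts of mesenchymal origin.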

Row | Compound | H1.0 immunofluorescence intensity
1 | CCCCCCCNC1CCCC1CCCCCCC(=O)O (racemic) | 88.5 (inactive)
2 | N[C@@H](CC(=O)O)C(=O)O [L-Aspartic acid] | 88.5 (inactive)
3 | O=c1cc(-c2cccc3c2Sc2ccccc2S3)oc(N2CCOCC2)c1 | 94.5 (inactive)
4 | COc1cccc(/C=N/CC/N=C/c2cccc(OC)c2[O-])c1[O-].[Cl-].[Mn+2] | 99.4 (inactive)
5 | CC1=NN(c2ccccc2)C(=O)C1 | 93.5 (inactive)
6 | CC1COC2=C1C(=O)C(=O)c1c2ccc2c1CCCC2(C)C (stereo not given) [Cryptotanshinone] | 106 (inactive)
7 | O=c1c(-c2ccc(O)cc2)coc2cc(OC3OC(CO)C(O)C(O)C3O)cc(O)c12 (stereo not given) [Genistin] | 93 (inactive)
8 | CCCCCCCCCCCCCC=CC(O)C(CO)NC(=O)CCCCCCCCCCCCCCC (stereo not given) [C16 Ceramide] | 102 (inactive)
9 | Cc1ccc(S(=O)(=O)N2c3ccccc3Oc3ccccc32)cc1 [10-[(4-methylphenyl)sulfonyl]-10H-phenoxazine] | 161 (active)
10 | COc1cc(C(=O)OC2CC(C)=CCCC(C)=CC(O)C2C(C)C)ccc1O (stereo not given) [Tschimganidin] | 96.2 (inactive)
11 | CC(C)c1ccc2c(c1)c(SC(C)(C)C)c(CC(C)(C)C(=O)[O-])n2Cc1ccc(Cl)cc1.[Na+] | 91.8 (inactive)
12 | CCCCCC=CCC=CCC=CCC=CCCCC(=O)OC(CO)COC(=O)CCCCCCCCCCCCCCCCC (stereo not given) [1-Stearoyl-2-arachidonoyl-glycerol] | 98.4 (inactive)
13 | CC(=O)NC(C(=O)O)C(C)(C)SN=O (stereo not given) [S-Nitroso-N-acetylpenicillamine] | 90.5 (inactive)
14 | O=C(Nc1cc(C(F)(F)F)cc(C(F)(F)F)c1)c1cc(Cl)ccc1O | 115 (inactive)
15 | O=C1CC(c2ccc(O)c(O)c2)Oc2c1ccc(OC1OC(CO)C(O)C(O)C1O)c2O (stereo not given) [Flavanomarein] | 94.9 (inactive)
16 | COc1cc(SC)ccc1C(=O)N1CCC(Cc2ccccc2)CC1 [p38 MAP Kinase Inhibitor VI, JX401] | 96.9 (inactive)
17 | CC1CCC2(C(=O)O)CCC3(C)C(=CCC4C5(C)CCC(O)C(C)(C)C5CCC43C)C2C1C (stereo not given) [Ursolic acid] | 97.5 (inactive)
18 | CN1CCN(C2=Nc3ccccc3Sc3ccc(Cl)cc32)CC1 [Clothiapine] | 94 (inactive)
19 | COc1cc2c3cc1Oc1cc(ccc1O)CC1c4c(cc(OC)c(O)c4Oc4ccc(cc4)CC3N(C)CC2)CC[N+]1(C)C (single isomer, unassigned; (+)) [(+)-Tubocurarine chloride] | 104 (inactive)
20 | CCCCCC(O)C=CC1=C(CC=CCCCC(=O)O)C(=O)CC1 (stereo not given) [Prostaglandin B2] | 92 (inactive)
